In PubChem BioAssay one finds composite Z-score and composite z-score data, which are given here for 36 compounds.

Activity calls are given as the source filed them.

One assay is described as follows: probe aXIP binding to arrayed compounds – biochemical, NeuroSMM set, 635/667 nm fluorescence, primary screen (AID 1119).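 Also: probe is the protein aXip251-270 applied at 1 µg/mL to compound-printed slides; binding of probe to printed compounds measured as 667 nm fluorescence plus signal to noise.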 The conditions noted are these: small-molecule microarray, higher = more signal, called active from +8 up or from −8 down.
Turning to `CCOC(=O)CCN1C(=O)[C@H]2[C@H]3[C@H](O)[C@H](O)CC(=NNC(=O)OCC)[C@H]3CC[C@H]2C1=O`, the composite Z-score was -0.17 (inactive).

For `COc1ccc2c(c1)O[C@@H](c1cccc(C(F)(F)F)c1)[C@H](O)C2=O`, the composite Z-score was 0.115 (inactive).

Take `COC(=O)CC=C[C@@H](C)[C@@H](C=NOC(C)CN1CCCCc2nc(C)c(C)cc21)NS(=O)(=O)c1ccc(C)cc1` (some centres undefined): the composite Z-score was -0.292 (inactive).

As to `CCOC(=O)[C@H](Cc1ccccc1)NC(=O)CCC1CC(OC(=O)NCc2cccc3ccccc23)CC2(CCCC(COC(=O)NCCc3ccccc3OC)O2)O1` (some centres undefined), the composite Z-score is -0.564 (inactive).

As for `O=C1C=C[C@@H](O)[C@@H]2[C@@H]3C(=O)N(c4cccc(Oc5ccccc5)c4)C(=O)[C@@H]3CC[C@@H]12`, the composite Z-score is -0.554 (inactive).

For `O=C1C=C[C@@H](O)[C@@H]2[C@@H]3C(=O)N(Cc4ccccc4)C(=O)[C@@H]3CC[C@@H]12`, the composite Z-score was -0.5 (inactive).

For the compound `COC(=O)[C@H](C)NC(=O)CCC1CC(OC(=O)NCc2ccc3c(c2)OCO3)CC2(CCCC(COC(=O)NCc3ccccc3)O2)O1` (some centres undefined), the composite Z-score was 0.264 (inactive).

As for `COc1ccc(COC(=O)NN=C2C[C@@H](O)[C@@H](O)[C@@H]3[C@@H]4C(=O)N(C(C)(C)C)C(=O)[C@@H]4CC[C@@H]23)cc1`, the composite Z-score was 0.526 (inactive).

A further assay in a line: probe aNOTCH3 binding on compound microarray – biochemical, small-molecule microarray, 635/667 nm fluorescence, primary screen (AID 1120).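 Also: probe is a biotin-tagged antibody raised against NOTCH3 rather than NOTCH3 protein; score merges spot fluorescence near 667 nm with spot signal to noise.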 To be noted: higher = more signal.
Turning to `CSCC[C@@H]1NC(=O)CC=C[C@@H](C)COC(=O)[C@H](C)COC1=O`, the composite z-score is -0.172.

Turning to `CC1(C)O[C@H]2O[C@H]([C@H](O)CON=C3[C@H]4CCn5c(=O)n(-c6ccccc6)c(=O)n5[C@H]4[C@H](O)[C@@H]4O[C@H]34)[C@H](O)[C@H]2O1`, the composite z-score is -0.342.

With `COc1cccc([C@H]2Oc3ccc(OC)cc3C(=NO[C@@H](C)c3cc(-c4c(C)cc(C)cc4C)no3)[C@@H]2O)c1`, the composite z-score is -0.305.

As for `CC(=O)OC[C@H]1O[C@H](C#CCCc2ccccc2)C=C[C@@H]1OC(C)=O`, the composite z-score came out at 0.106.

As to `CC(C)=CCCC(C)=CCON=C1C[C@@H](O)[C@@H](O)[C@@H]2[C@@H]3C(=O)N(C4CCCCC4)C(=O)[C@@H]3CC[C@H]12`, the composite z-score is -0.0784.

The compound `COC(=O)[C@H](C)NC(=O)CCC1CC(OC(=O)NCc2ccc3c(c2)OCO3)CC2(CCCC(COC(=O)NCCc3ccc(Cl)cc3)O2)O1` (some centres undefined) came in with a composite z-score of 0.0129.

On to `COC(=O)[C@H](C)NC(=O)CCC1CC(OC(=O)NCCc2ccc(F)cc2)CC2(CCCC(COC(=O)NCC3CCCCC3)O2)O1` (some centres undefined), for which the composite z-score was -0.0362.

As to `CCN1C(=O)[C@H]2[C@H]3[C@H](O)[C@H](O)CC(=NO[C@H](C)c4cn([C@H](CO)Cc5ccccc5)nn4)[C@@H]3CC[C@H]2C1=O`, the composite z-score was found to be 0.0539.

With `CCN1C(C)=C(C(=O)OC)[C@@H](c2ccccc2)N2C(=O)[C@](O)(C(=O)OC)CC(C(C)=O)=C12`, the composite z-score is -0.15.

Consider `C=CC[C@@H]1C=C[C@H](ON=C(C)CCN2CCCCc3nc(C)c(C)cc32)[C@@H](CO)O1`, for which the composite z-score was -0.0304.

Consider `CC(C)=NOC(C)CN1CCCCc2nc(C)c(C)cc21` (centres undefined), for which the composite z-score turned out to be 0.169.

Consider `CCOC(=O)[C@H](Cc1ccccc1)NC(=O)CCC1CC(OC(=O)NCCc2ccc(F)cc2)CC2(CCCC(COC(=O)NCCOc3ccccc3)O2)O1` (some centres undefined), for which the composite z-score was determined as 0.0833.

Turning to `Cc1ccc(S(=O)(=O)N[C@@H]2COC(=O)CC=C[C@@H](C)[C@H](NS(=O)(=O)c3ccc(C)cc3)COC(=O)[C@H](C)NC(=O)CC=C[C@H]2C)cc1`, the composite z-score is -0.0647.

Take `CCOC(=O)CCN1C(=O)[C@H]2[C@H]3[C@H](O)[C@H](O)CC(=NOCC(C)C)[C@@H]3CC[C@H]2C1=O`: the composite z-score was -0.0693.

For `CC(=O)OC[C@H]1O[C@H](CCON=C(C)CCN2CCCc3nc(C)c(C)cc32)C=C[C@@H]1OC(C)=O`, the composite z-score worked out at 0.121.

Take `Cc1cc2c(nc1C)CCCCN2CC(O)CN1CCCc2nc(-c3ccc(Br)cc3)ccc21` (centres undefined): the composite z-score stood at 0.298.

As to `CC(C)(C)N1C(=O)[C@H]2[C@@H]3C(=CC[C@H]2C1=O)C(=O)[C@H]1O[C@H]1[C@H]3O`, the composite z-score was -0.0976.

With `CC(CCN1CCCc2nc(C)c(C)cc21)=NOC[C@@H](C)[C@H](OCc1ccccc1)C(C)C`, the composite z-score was -0.0918.

In the case of `CON=C(C)CCC(=O)OC[C@H]1O[C@H](C#Cc2ccccc2)C=C[C@@H]1Oc1ccc(C)cc1`, the composite z-score was -0.0111.

Turning to `C[C@@H]1CC[C@@H](C(=O)O)N[C@H]1c1cccc(N2CCOCC2)c1`, the composite z-score was 0.0624.

Consider `O=C1C2=CC[C@H]3C(=O)N(C4CCCCC4)C(=O)[C@H]3[C@H]2[C@H](O)[C@@H]2O[C@H]12`, for which the composite z-score is -0.199.

Compound `CCOC(=O)[C@H](Cc1ccccc1)NC(=O)CCC1CC(OC(=O)NCCc2ccc(F)cc2)CC2(CCCC(COC(=O)NCc3cccc(C(F)(F)F)c3)O2)O1` (some centres undefined) showed a composite z-score of 0.148.

As to `O=C1[C@H]2[C@H]3[C@H](O)[C@H](O)CC(=NO[C@@H]4O[C@H](CO)[C@@H](O)[C@H](O)[C@H]4O)[C@H]3CC[C@H]2C(=O)N1C[C@@H]1CCCO1`, the composite z-score was -0.136.

On to `CC(CCC(=O)OC[C@H]1O[C@H](C#Cc2ccccc2)C=C[C@@H]1Oc1ccc(C)cc1)=NOC[C@@H](C)[C@H](OCc1ccccc1)C(C)C`, for which the composite z-score was -0.325.

In the case of `C[C@@H]1CC[C@H]2C(=O)OC(Cc3ccccc3)CN2[C@H]1c1ccc(Br)cc1` (some centres undefined), the composite z-score was -0.0362.

For the compound `COC(=O)CC=C[C@@H](C)[C@@H](C=NOC[C@@H](O)COCc1ccco1)OC`, the composite z-score was -0.262.

As to `CCc1cc2c(nc1CC)CCN(CCC(C)=NOC[C@@H](C)[C@H](OCc1ccccc1)C(C)C)C2`, the composite z-score was -0.443.

`O=C1C2=CC[C@H]3C(=O)N(C[C@@H]4CCCO4)C(=O)[C@H]3[C@H]2[C@H](O)[C@@H]2O[C@H]12`: the composite z-score was -0.183.

On to `CCOC(=O)CCN1C(=O)[C@H]2[C@H]3[C@H](O)[C@H](O)CC(=NNC(=O)OCC)[C@H]3CC[C@H]2C1=O`, for which the composite z-score came to 0.0927.

Consider `COc1ccc2c(c1)O[C@@H](c1cccc(C(F)(F)F)c1)[C@H](O)C2=O`, for which the composite z-score is -0.152.

Regarding `COC(=O)CC=C[C@@H](C)[C@@H](C=NOC(C)CN1CCCCc2nc(C)c(C)cc21)NS(=O)(=O)c1ccc(C)cc1` (some centres undefined), the composite z-score came out at 0.0949.

`CCOC(=O)[C@H](Cc1ccccc1)NC(=O)CCC1CC(OC(=O)NCc2cccc3ccccc23)CC2(CCCC(COC(=O)NCCc3ccccc3OC)O2)O1` (some centres undefined) gave a composite z-score of 0.121.

As for `O=C1C=C[C@@H](O)[C@@H]2[C@@H]3C(=O)N(c4cccc(Oc5ccccc5)c4)C(=O)[C@@H]3CC[C@@H]12`, the composite z-score was -0.132.

Compound `O=C1C=C[C@@H](O)[C@@H]2[C@@H]3C(=O)N(Cc4ccccc4)C(=O)[C@@H]3CC[C@@H]12` yielded a composite z-score of 0.21.

Regarding `COC(=O)[C@H](C)NC(=O)CCC1CC(OC(=O)NCc2ccc3c(c2)OCO3)CC2(CCCC(COC(=O)NCc3ccccc3)O2)O1` (some centres undefined), the composite z-score is -0.0072.

As for `COc1ccc(COC(=O)NN=C2C[C@@H](O)[C@@H](O)[C@@H]3[C@@H]4C(=O)N(C(C)(C)C)C(=O)[C@@H]4CC[C@@H]23)cc1`, the composite z-score turned out to be 0.136.
